Shown are actives, neighbours in structure and some others; about 22% of the full set was active somewhere.
CYP2C9 inhib = blockers of cytochrome P450 2C9 activity – biochemical, luminescence, ADME assay, primary screen; P11712; CYP2C9 Supersomes, luciferin-H conversion; inhibition, % at 5 µM; 96,000 compounds, 20% hits; AID 777, 2007;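 active means blocking of liver enzyme CYP2C9 beyond about 50% at 5 µM, limit read from the data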
Target sequence (P11712 whole entry, looked up): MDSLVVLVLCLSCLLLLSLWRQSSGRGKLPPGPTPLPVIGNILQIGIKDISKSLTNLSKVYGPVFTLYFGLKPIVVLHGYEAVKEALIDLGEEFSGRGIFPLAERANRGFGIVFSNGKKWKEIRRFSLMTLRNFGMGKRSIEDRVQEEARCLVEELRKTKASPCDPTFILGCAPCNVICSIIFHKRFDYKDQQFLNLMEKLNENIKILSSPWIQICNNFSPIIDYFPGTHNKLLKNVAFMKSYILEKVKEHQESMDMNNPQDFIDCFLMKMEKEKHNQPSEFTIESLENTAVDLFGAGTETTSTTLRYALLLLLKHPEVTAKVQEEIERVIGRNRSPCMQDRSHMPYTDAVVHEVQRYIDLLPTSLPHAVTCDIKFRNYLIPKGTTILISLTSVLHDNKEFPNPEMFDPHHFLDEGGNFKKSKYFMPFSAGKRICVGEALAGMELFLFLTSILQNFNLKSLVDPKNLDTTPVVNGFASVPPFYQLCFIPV
CYP2C9 act = human CYP2C9 activators, primary screen, biochemical, luminescence. AID 1024, 2008. recombinant CYP2C9, luciferin-H conversion; active compounds read high; factor 1 = untreated enzyme, 0 = blocked. activation factor at 5 µM. 96,000 compounds, 1.4% hits. Cytochrome P450 2C9 (Homo sapiens), P11712;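 active means activation factor of 2 or more for CYP2C9 at a 5 µM dose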;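 further: 0 = sulfaphenazole-blocked wells and 1 = vehicle-only wells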
Measles CPE = compounds protecting cells from measles virus cytopathic effect, primary screen, measles RdRp inhibitor project, single point, MLSMR library, absorbance. Measles virus-infected cells, CPE protection. protection (pct of control), % at 4 µM. 140,000 compounds, 1.5% hits. AID 841, 2007; in the data active means protection mostly above about 24%, no sharp cut-off; inactive means mostly below about 26%
CYP2C19 activ = human CYP2C19 activators, primary screen, biochemical, luminescence | AID 1025, 2008 | recombinant CYP2C19, luciferin-H EGE luminescence; active compounds read high; 0 = fully inhibited enzyme, 1 = untreated enzyme | Cytochrome P450 2C19 (Homo sapiens), P33261 | 96,000 tested, under 10 active | activation factor at 5 µM;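 active means activation factor of at least 2 at 5 µM in the primary screen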;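 further: 0 = wells with 2.5 mM tranylcypromine and 1 = vehicle-only wells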
CYP2C19 inhib = blockers of cytochrome P450 2C19 activity – biochemical, luminescence, ADME assay, primary screen | P33261 | CYP2C19 Supersomes, luciferin-H EGE luminescence, 30 min | inhibition, % at 5 µM | 96,000 compounds, 21% hits | AID 778, 2007;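 active means CYP2C19 inhibition above a set limit at 5 µM in the primary screen, cut at about 50% in these data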;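 further: plate controls were negative control wells for no effect and 2.5 mM tranylcypromine positive control for full effect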
Numbers without * were called inactive; . = no result shown.

SMILES	CYP2C9 inhib	CYP2C9 act	Measles CPE	CYP2C19 activ	CYP2C19 inhib
COc1ccc(N(C)S(=O)(=O)c2cccc3cccnc23)c(OC)c1	16	0.8	7	0.4	60*
COCCNC(=O)CSCc1nc(-c2ccc(SC)cc2)oc1C	-5	1	8	1	-2
Cc1cccc(NS(=O)(=O)c2ccc(Br)s2)n1	31	0.7	8	0.3	68*
O=C(Nc1ccc(Oc2ccc(Cl)cc2)cc1)c1ncn[nH]1	3	1	6	0.5	54*
Cc1cnc(NC(=O)C2COc3ccccc3O2)s1 (stereo not drawn)	18	0.8	10	0.3	67*
COC(=O)c1c(NC(=O)c2cccnc2)sc(C(=O)N(C)C)c1C	.	.	14	.	.
CCn1c(SCC(=O)NCc2ccco2)nnc1-c1cccs1	36	0.6	9	0.7	34
COc1ccc(OCC(=O)NC(=S)Nc2ccccc2F)cc1	.	.	10	.	.
Cc1cccc(NC(=O)CN(C)S(=O)(=O)c2ccc(Br)cc2)n1	7	0.9	23	0	96*
Cc1ccc(S(=O)(=O)NC(C)C(c2cccs2)N2CCN(C)CC2)cc1 (stereo not drawn)	.	.	10	.	.
COc1ccccc1NC(=O)c1nn(-c2cccc(C(F)(F)F)c2)ccc1=O	-167	2.7*	22	1.1	-8
COc1cc(C(=O)NCc2cn3ccccc3n2)cc(OC)c1OC	.	.	4	.	.
COc1ccc(OC)c(N(CC(=O)N2CCCCC2)S(=O)(=O)c2ccc(OC)c(OC)c2)c1	.	.	12	.	.
CC(Oc1ccccc1Cl)c1nnc(N)s1 (stereo not drawn)	-22	1.2	17	1	-2
CCn1nnc(-c2ccccc2NS(=O)(=O)c2ccc(S(=O)(=O)N3CCCCCC3)cc2)n1	5	0.9	18	0.9	6
CCCCC(=O)c1c(O)c2ccccc2oc1=O	21	0.8	13	1.1	-10
O=C(COC(=O)c1ccncc1)NCc1ccccc1	65*	0.4	12	0.1	85*
O=C(CCSCc1ccc(Cl)cc1)NC1CCCC1	.	.	15	.	.
O=C(c1cnc(-c2ccccc2)s1)c1ccc(Cl)cc1Cl	32	0.7	4	0.4	57*
Cc1ccc(C(C)NC(=O)/C(C#N)=C\c2c(C)[nH]c3ccccc23)cc1 (stereo not drawn)	-108	2.1*	4	0.6	45
CCOc1ccc(C2N(c3cc(Cl)ccc3OC)C(=O)C3CCCN32)cc1OC (stereo not drawn)	-34	1.3	4	0.3	72*
C=CCc1cccc(Cl)c1OCCON1C(=O)CCC1=O	21	0.8	6	0.4	55*
O=C1N=C2SCCN2/C1=C\c1ccc(Cl)cc1	7	0.9	7	0.7	29
Cc1cc(C(=O)NNC(=S)NCc2ccccc2)cs1	.	.	5	.	.
Fc1ccc(C(c2nnnn2Cc2cccs2)N2CCN(C3CCCC3)CC2)cc1 (stereo not drawn)	-11	1.1	8	0.2	80*
SMILES	CYP2C9 inhib	CYP2C9 act	Measles CPE	CYP2C19 activ	CYP2C19 inhib
COc1cc(NC(=O)c2cccnc2Sc2ccc(Cl)cc2)cc(OC)c1OC	.	.	7	.	.
CCCCN(CCCC)C(=O)c1ccccc1NC(=O)CN1C(=O)c2ccccc2C1=O	93*	0.1	5	0.1	92*
Cc1ccc(/C=C/C2=NN(Cc3ccccc3Cl)C(=O)CC2)cc1	18	0.8	5	0.9	12
CCN(CC)C(NC(=O)c1ccccc1)C(=O)c1ccccc1 (stereo not drawn)	62*	0.4	20	0.4	60*
O=C(CN(c1cccc(Cl)c1)S(=O)(=O)c1ccc(Cl)cc1)N1CCc2ccccc2C1	.	.	6	.	.
COc1ccc(NC(=O)CN2CCN(CC(=O)Nc3ccccc3Cl)CC2)c(OC)c1	74*	0.3	10	0	98*
Cn1c(CSc2ccccc2)c(C#N)c2ccccc21	-26	1.3	3	0.2	75*
CC(=O)c1ccc(NS(=O)(=O)c2ccc(C)cc2)cc1	80*	0.2	7	0.2	80*
Cc1ccc(C(=O)Nc2ccc3c(c2)OCO3)cc1S(=O)(=O)N1CCCC1	58*	0.4	.	0.5	46
O=C1CN(C(=O)c2cccs2)c2ccccc2N1	0	1	29	0.9	8
N=C1C(c2ccc(Br)cc2)=C(O)C2CCc3ccccc3N12 (stereo not drawn)	27	0.7	2	0.5	50*

Assay outcomes: PubChem, several laboratories
